# Screens as filed in PubChem BioAssay.
# The sample as a whole holds a higher share of hits than the screen did.
# Giardia FBPA inh: qHTS Assay for Inhibitors of Fructose-1,6-bisphosphate Aldolase from Giardia Lamblia. A8B2U2. purified Giardia FBPA. Potency, µM (series often up to 59.6 µM), inactives show at the highest dose activity, negative = inhibition, hits mostly inhibitors. hit rate 0.71% among 290,000. AID 2451, 2010; further: potency means the concentration at half of the fitted maximal effect; on the % scale 0 is the no-effect control and ±100 the full control effect; nearly all actives have a fitted effect of over 55% in size
# Target sequence (A8B2U2 whole entry, looked up): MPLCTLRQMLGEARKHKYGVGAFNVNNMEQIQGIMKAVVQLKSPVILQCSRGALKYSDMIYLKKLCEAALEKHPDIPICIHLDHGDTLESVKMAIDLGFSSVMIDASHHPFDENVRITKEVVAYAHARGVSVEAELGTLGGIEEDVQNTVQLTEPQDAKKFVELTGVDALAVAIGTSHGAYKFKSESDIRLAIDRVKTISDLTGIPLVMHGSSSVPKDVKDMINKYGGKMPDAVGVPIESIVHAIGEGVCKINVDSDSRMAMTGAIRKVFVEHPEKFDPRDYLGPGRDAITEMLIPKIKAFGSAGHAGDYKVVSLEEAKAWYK
#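 Giardia FBPA (40 nM reagent) was preincubated 10 min at RT with compound (up to 57.5 uM final), then substrate plus GAPDH/TPI/NAD/arsenate coupling system with diaphorase/resazurin was added; resorufin fluorescence (525/598 nm) was read after 20 min.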
# LmPK inh: qHTS Assay for Inhibitors of Leishmania Mexicana Pyruvate Kinase (LmPK). Q27686. purified LmPK, Kinase-Glo ATP luminescence, 1 h. Potency, µM (top dose mostly 57.5 µM), for the others: top-dose activity change, negative = inhibition, hits mostly inhibitors. hit rate 0.37% among 290,000. AID 1721, 2009; further: potency means the concentration at half of the fitted maximal effect; on the % scale 0 is the no-effect control and ±100 the full control effect
#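 Kinase-Glo luminescence read after 1 h RT reaction of 0.1 nM LmPK with 0.5 mM PEP and 0.1 mM ADP. Activity scaled between uninhibited and enzyme-free controls.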
# TbPYK inhibitor: qHTS of Trypanosoma Brucei Inhibitors. hit rate 0.12% among 410,000. pyruvate kinase (Trypanosoma brucei), Q57TT1. TbPYK enzyme, Kinase-Glo Plus ATP luminescence, 45 min. AID 624173, 2012. Potency, µM (doses to about 76.8 µM), for inactives: top-dose activity, negative = inhibition, hits mostly inhibitors; further: potency means the concentration at half of the fitted maximal effect; on the % scale 0 is the no-effect control and ±100 the full control effect; nearly all actives have a fitted effect of over 50% in size
#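 Enzyme and substrate buffer are dispensed first and compound is pin-transferred. ADP at 130 uM final then starts the reaction, which runs 45 min at room temperature. Detection reagent is added for 10 min before luminescence is imaged.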
# Shiga toxin inh: A qHTS for Small Molecule Inhibitors of Shiga Toxin | Vero cells, Shiga toxin protein synthesis inhibition reporter | inhibition, % at 38.7 µM | hit rate 9.2% among 290,000 | AID 2315, 2010; in the data active means inhibition mostly above about 28%, no sharp cut-off; inactive means mostly below about 43%; further: 0% is about no effect
# Cycloheximide cs: Cycloheximide Counterscreen for Small Molecule Inhibitors of Shiga Toxin | cell reporter, cycloheximide protein synthesis inhibition counterscreen | max response, % | hit rate 12% among 300,000 | AID 2314, 2010; in the data active means max response mostly above about 13%, no sharp cut-off; inactive means mostly below about 14%; further: read at 38.3 µM for the half of the compounds with a filed dose; 0% is about no effect
# Sm TGR block: qHTS Assay for the Inhibitors of Schistosoma Mansoni Peroxiredoxins; Schistosoma mansoni thioredoxin glutathione reductase (TGR), Q962Y6; hit rate 3% among 360,000; Potency, µM (doses to about 114 µM), for the others: at the top dose activity change, negative = inhibition, hits mostly inhibitors; purified TGR, DTNB reduction, TNB absorbance 405 nm; further: potency means the concentration at half of the fitted maximal effect; on the % scale 0 is the no-effect control and ±100 the full control effect; nearly all actives have a fitted effect of over 60% in size
#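 TGR 20 nM + NADPH 100 uM (dispensed conc.), cpd preinc 15 min RT; start with NADPH (500 uM addition) then DTNB (15 mM addition). Kinetic TNB absorbance, 405 nm filter. Four-parameter Hill fit across titration.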
# The depositor's hits bear a star; ? = inconclusive; nt = no result given; [ ] = another dose, or the depositor's remark. Unless noted, the call rests on the fitted dose curve; in most records, active means well fitted curve in the direction sought with a large enough effect; inconclusive means small, poorly fitted or top-dose-only effect, or another doubt; inactive means no such curve, though single readings can be large; an effect the other way counts as inactive or inconclusive.
SMILES,Giardia FBPA inh,LmPK inh,TbPYK inhibitor,Shiga toxin inh,Cycloheximide cs,Sm TGR block
CCCCCCOc1ccc(/C=C/C(=O)Nc2sc3c(c2C(=O)OC)CCC3)cc1OC,nt,nt,6%,nt,nt,-2%
C/C(=N\NC(=O)c1cc(-c2cccnc2)nc2ccccc12)c1ccccc1O,-3%,-5%,-12%,17,11*,-6%
N#Cc1sc2nc(-c3ccccc3)cc(-c3ccco3)c2c1N,0%,-1%,-5%,-10,-3,40µM*
Cc1ccc(OCC(=O)OCC(=O)N2c3ccccc3CC2C)cc1C (stereo not drawn),nt,nt,4%,nt,nt,4%
FC(F)Oc1ccc(NC(=S)NC2CCSc3ccccc32)cc1 (stereo not drawn),nt,-12%,-5%,8,7,?
CCc1ccc2ncc3c(-c4ccccc4)nn(-c4ccccc4)c3c2c1,nt,nt,6%,nt,nt,-5%
O=C(Cn1nnc(-c2ccc(Cl)cc2)n1)NC1CC2CCC1C2 (stereo not drawn),4%,0%,5%,-2,-6,-2%
CCCCNC(=O)/C(C#N)=C/c1ccc2c(c1)OCCO2,8%,2%,-4%,50*,47*,7%
Cc1cnc(NC(=O)CCc2ccccc2)s1,1%,7%,0%,nt,25*,-28%
O=C1/C(=C/c2ccco2)Cc2ccccc21,-10%,-23%,-11%,78*,54*,-30%
Cc1cccc(-c2n[nH]c(=S)n2-c2ccccc2)c1[N+](=O)[O-],2%,?,7.1µM*,-4,17,0%
Cc1cccc(NC(=O)c2ccc(NC(=O)c3ccccc3Br)cc2)c1,nt,10%,-6%,37,20*,2%
CC1CCCC(NC(=O)NC(=O)CCl)C1C (stereo not drawn),-16%,1%,3%,-8,4,2.8µM*
CCOC(=O)/C(C#N)=C/C1=C(N2CCOCC2)C(C)(C)OCC1,-4%,-3%,-4%,-11,-1,28µM*
Cc1ccc(Nc2nc3ccccc3n3nnnc23)cc1,1%,3%,-1%,71*,26*,1%
CC(C)Sc1ncc(Cl)c(C(=O)Nc2nc3ccc(S(C)(=O)=O)cc3s2)n1,nt,nt,-2%,nt,nt,2%
O=C(Oc1cccc(NC(=O)c2cccs2)c1)c1cccc(S(=O)(=O)N2CCCC2)c1,-5%,0%,1%,38,14*,1%
COc1ccc(C2C(=O)N(C3CCCCC3)CC(=O)N2Cc2ccco2)cc1 (stereo not drawn),4%,4%,2%,7,1,32µM*
CC1CN(C(=O)CN(C)S(=O)(=O)c2ccc3ccccc3c2)CC(C)O1 (stereo not drawn),-2%,2%,0%,-5,-2,-32%
COCCn1c(C)cc(O)c(C(c2ccccc2)N2CCN(c3ccc(F)cc3)CC2)c1=O (stereo not drawn),nt,nt,5%,nt,nt,3.2µM*
CC(C)OC(=O)CC(=O)CSc1nc2c(cc1C#N)CCC2,-1%,-1%,-3%,24,14,-21%
Cc1ccccc1NC(=O)C(=Cc1ccc(C(=O)O)cc1)C(=O)Nc1ccccc1C,10%,2%,2%,-8,-2,-8%
COc1ccc(OCCC(=O)N2CCOCC2)cc1,6%,0%,3%,34,8,0%
O=C(Nc1ccc(N2CCOCC2)cc1)c1cc2c(s1)CCCC2,-10%,1%,-6%,51,17*,5%
N#CCSc1nc(-c2ccccc2)cs1,-6%,-2%,0%,50*,30*,-9%
SMILES,Giardia FBPA inh,LmPK inh,TbPYK inhibitor,Shiga toxin inh,Cycloheximide cs,Sm TGR block
Cc1ccc2nc(-c3ccc(NC(=O)CN4C(=O)NC(C)(c5ccc(OC(F)F)cc5)C4=O)cc3)sc2c1 (stereo not drawn),10%,8%,11%,99*,30*,8%
Cc1ccc(COc2ccccc2C(=S)N2CCCC2)cc1,-8%,-1%,-9%,20,17*,10%
COC(=O)C1CCCCN1C(=O)c1ccc2oc(C(C)C)nc2c1 (stereo not drawn),-8%,-9%,1%,57*,27*,1%
CCCN[C@@H](C)C(=O)Nc1ccccc1C,1%[21.7 µM],nt,6%,nt,nt,nt
C/C(=C\C(=O)c1ccc(C)cc1)Nc1ccc(N2CCOCC2)cc1,6%,-2%,nt,-5,1,4%
COc1ccc(NC(=O)c2oc3ccccc3c2NC(=O)C2CCCO2)cc1OC (stereo not drawn),-6%,-6%,1%,29,37*,-2%
C/[N+]([O-])=C\c1coc2ccccc2c1=O,-1%,-5%,0%,-11,-3,-4%
COC(=O)C1=C(O)/C(=C\c2sccc2C)N=C1C,-7%,-12%,-4%,17,27*,-4%
CC[n+]1c(/C=C2\C=C(C)CC(C)C2)sc2ccccc21 (stereo not drawn),-17%,-1%,-25%,-11,12,40µM*
O=C(CCCn1c(=S)[nH]c2ccsc2c1=O)Nc1ccc2c(c1)OCCO2,-20%,1%,?,98*,39*,8%
CC(C)C(OC(=O)c1cccs1)C(=O)NCc1ccco1 (stereo not drawn),3%,-8%,-3%,-22,-3,35µM*
O=C(Nc1ccc(COc2ccccc2)cc1)Nc1cccc(C(=O)O)c1,-4%,-5%,-8%,20,17*,-8%
c1ccc(C(c2ccccc2)N2CCCC3(CCNCC3)C2)cc1,7%,nt,-6%,nt,nt,nt
Cc1cc(C)cc(NC(=O)CCc2ccc(C)o2)c1,nt,2%,-7%,23,22,-15%
CCOC(=O)/C(C#N)=C\c1ccc(N2CCN(C)CC2)cc1,5%,3%,1%,13,26*,-4%
CCOC(=O)c1sc(-c2ccc(OC)cc2)cc1N,-1%,-7%,0%,132*,44*,-19%
O=C(/C=C/c1ccccc1[N+](=O)[O-])NC1CCCC1,-8%,0%,4%,70*,19*,-1%
CCC(Sc1nnc(-c2ccc(OC)c(OC)c2)c(-c2ccc(OC)c(OC)c2)n1)C(=O)NC1CCCC1 (stereo not drawn),nt,nt,4%,nt,nt,-4%
CCCC(=O)Nc1sc2c(c1C#N)CC(C)(C)NC2(C)C,1%,2%,-9%,-9,-3,-10%
CN(C)CCCN(C(=O)c1ccc(Br)s1)c1nc2cc3c(cc2s1)OCCO3,nt,nt,3%,nt,nt,7%
CCOC(=O)c1c(N)sc(-c2ccccc2)c1C,2%,6%,-26%,68*,34*,5%
